PubChem BioAssay (NCI)
The panel holds about 83,000 compounds, 20% with a hit somewhere; the sample as a whole holds those more often.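 Treatment: one concentration, 48 hours, 96-well format. Scoring: percent growth, with anything below 10 considered active.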 Calls of active or inactive are those of the source.

Assays:
Assay in all cases: NCI-60 one-dose screen, 48 h (100 = growth as untreated, 0 = no growth, -100 = all killed)
Settings in all cases: 10 µM unless noted
[1] = tested on: NCI-H23 lung
[2] = tested on: NCI-H226 lung
[3] = tested on: NCI-H322M lung
[4] = tested on: HOP-62 NSCLC
[5] = tested on: NCI-H460 lung
[6] = tested on: NCI-H522 lung
[7] = tested on: A549/ATCC NSCLC
[8] = tested on: 786-0 renal
[9] = tested on: COLO 205 colon
[10] = tested on: HOP-92 NSCLC

Measured: growth

Fc1cccc(Oc2ccc(Nc3ncnc4ccc(OCCCN5CCOCC5)cc34)cc2Cl)c1
inactive: [1] 73.5% | [2] 88.1% | [3] 37.7% | [4] 82.5% | [5] 42.5% | [6] 43.8% | [7] 48.3% | [8] 51.9% | [9] 79.4%

COc1ccc(C(C)=O)cc1S(=O)(=O)Nc1c(N)nc(SC)[nH]c1=O
inactive: [1] 91.3% | [2] 104% | [3] 96.9% | [4] 110% | [5] 103% | [6] 98.6% | [7] 99.7% | [8] 102% | [9] 101%

O=C(/C=C/c1cccc(Cl)c1)c1cccc(OCCCOc2cccc(C(=O)/C=C/c3cccc(Cl)c3)c2)c1
inactive: [1] 89.2% | [2] 96.3% | [3] 106% | [4] 102% | [5] 103% | [6] 87.4% | [7] 100% | [8] 98.8% | [9] 106%

COc1ccc(-c2ccc(=O)oc2-c2cc(OC)c(OC)c(OC)c2)cc1O
inactive: [1] 25.9% | [2] 42.7% | [3] 43.5% | [7] 15.9% | [9] 12.5%
active: [4] -29% | [5] -18% | [6] -11.7% | [8] -6.12%

O=C(Nc1nc(-c2ccc(Cl)cc2)nc2c1sc(=S)n2-c1ccccc1)C(F)(F)F
active: [4] 9.09% | [8] -72.1%
inactive: [1] 49.2% | [2] 23.7% | [3] 49.4% | [5] 13.6% | [6] 25.2% | [7] 19.5% | [9] 21%

COc1ccc(F)cc1/C=C/C(=O)/C=C(/C=C/c1cc(F)ccc1OC)OB(F)F
inactive: [1] 35.2% | [2] 97.9% | [3] 103% | [4] 86.1% | [5] 75.2% | [7] 71.7% | [8] 19.4% | [9] 10.8%
active: [6] -20.7%

COc1cc(OCc2cccc(Br)c2C)cc(OC)c1C=O
inactive: [1] 75.7% | [2] 29.3% | [3] 92.6% | [4] 93.5% | [5] 75.8% | [10] 90.6% | [6] 62% | [7] 76.5% | [8] 79.4% | [9] 93.4%

COc1cc(C2CC(c3ccc(Nc4nc(Nc5ccc(Cl)cc5)nc(Nc5ccc(Cl)cc5)n4)cc3)=NN2C(C)=O)cc(OC)c1OC (centres undefined)
inactive: [1] 83.3% | [2] 104% | [3] 106% | [4] 105% | [5] 106% | [6] 86.8% | [7] 91.1% | [8] 90.6% | [9] 97.9%

CNC(=O)c1[nH]cc(-c2ccc(OC)cc2)c1-c1cc(OC)c2c(c1OC)OCO2
inactive: [1] 97.6% | [2] 97.8% | [3] 96.2% | [4] 85.3% | [5] 105% | [10] 89.6% | [6] 101% | [7] 99.1% | [8] 96.7% | [9] 118%

O=S(=O)(NCCCNc1nccc(-c2c(-c3ccc(F)c(O)c3)nc3sccn23)n1)c1ccccc1
inactive: [1] 58.3% | [2] 97.7% | [3] 87.7% | [4] 89.1% | [5] 62.2% | [6] 52.1% | [7] 63.8% | [8] 87.2% | [9] 30.4%

COC(=O)c1nc(-c2ccccc2)oc1S(=O)(=O)Cc1ccccc1
inactive: [1] 96.8% | [2] 96.1% | [3] 98.1% | [4] 99.2% | [5] 107% | [6] 38.1% | [7] 96.5% | [8] 71.4%
active: [9] -43%

N#CC1=C(N)Oc2c(ccc3ccccc23)C1c1ccccc1 (centres undefined)
inactive: [1] 25.7% | [2] 61.6% | [3] 55.6% | [4] 12.8% | [7] 10.8% | [8] 13.5%
active: [5] 6.31% | [6] -15.8% | [9] -49.8%

CC1=C([Se]CC(OC(=O)CC[Se]c2ccccc2)C(=O)NC(C)(C)C)C(=O)c2ccccc2C1=O (centres undefined)
active: [1] -45.6% | [2] -49.4% | [3] -51.9% | [4] -36.1% | [5] -49.2% | [6] -38.7% | [7] -1.39% | [8] -90.2% | [9] -90.1%
